Consider 37 compounds from PubChem BioAssay.

Experiment [1] deals with transactivating tegument protein VP16 (Human herpesvirus 1). Description: VP16 transactivation reporter inhibitors, counter-screen for SRC2 inhibitor project, cell-based, luminescence, single concentration (AID 652007). The following applies: cell-based VP16 transactivation luciferase reporter, at 8.9 µM, active compounds read high.
Experiment [2] addresses Nuclear receptor coactivator 2 (Homo sapiens) (UniProt Q15596). As to the kind of experiment: SRC2 coactivator transcriptional activity inhibitors, confirmation, cell-based, luminescence, HEK293, triplicate (AID 652008;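 active = mean inhibition above 46.5%, the solvent-only control mean plus 3 SD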;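 also: 0% = DMSO-treated cells and 100% = Gossypol at 36 µM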). The following applies: HEK293 GAL4-SRC2 luciferase reporter, at 8.9 µM, active compounds read high. (Reporter assays use an easily measured gene product as a stand-in for the process of interest.)

Unmarked numbers belong to inactive results. Activity calls are given as the source filed them. Rule as the data show it, unless noted: active = inhibition above about 36%; inactive = the rest.

Chain of Nuclear receptor coactivator 2 (Homo sapiens) (Q15596 whole entry, looked up, the tested form may be a part): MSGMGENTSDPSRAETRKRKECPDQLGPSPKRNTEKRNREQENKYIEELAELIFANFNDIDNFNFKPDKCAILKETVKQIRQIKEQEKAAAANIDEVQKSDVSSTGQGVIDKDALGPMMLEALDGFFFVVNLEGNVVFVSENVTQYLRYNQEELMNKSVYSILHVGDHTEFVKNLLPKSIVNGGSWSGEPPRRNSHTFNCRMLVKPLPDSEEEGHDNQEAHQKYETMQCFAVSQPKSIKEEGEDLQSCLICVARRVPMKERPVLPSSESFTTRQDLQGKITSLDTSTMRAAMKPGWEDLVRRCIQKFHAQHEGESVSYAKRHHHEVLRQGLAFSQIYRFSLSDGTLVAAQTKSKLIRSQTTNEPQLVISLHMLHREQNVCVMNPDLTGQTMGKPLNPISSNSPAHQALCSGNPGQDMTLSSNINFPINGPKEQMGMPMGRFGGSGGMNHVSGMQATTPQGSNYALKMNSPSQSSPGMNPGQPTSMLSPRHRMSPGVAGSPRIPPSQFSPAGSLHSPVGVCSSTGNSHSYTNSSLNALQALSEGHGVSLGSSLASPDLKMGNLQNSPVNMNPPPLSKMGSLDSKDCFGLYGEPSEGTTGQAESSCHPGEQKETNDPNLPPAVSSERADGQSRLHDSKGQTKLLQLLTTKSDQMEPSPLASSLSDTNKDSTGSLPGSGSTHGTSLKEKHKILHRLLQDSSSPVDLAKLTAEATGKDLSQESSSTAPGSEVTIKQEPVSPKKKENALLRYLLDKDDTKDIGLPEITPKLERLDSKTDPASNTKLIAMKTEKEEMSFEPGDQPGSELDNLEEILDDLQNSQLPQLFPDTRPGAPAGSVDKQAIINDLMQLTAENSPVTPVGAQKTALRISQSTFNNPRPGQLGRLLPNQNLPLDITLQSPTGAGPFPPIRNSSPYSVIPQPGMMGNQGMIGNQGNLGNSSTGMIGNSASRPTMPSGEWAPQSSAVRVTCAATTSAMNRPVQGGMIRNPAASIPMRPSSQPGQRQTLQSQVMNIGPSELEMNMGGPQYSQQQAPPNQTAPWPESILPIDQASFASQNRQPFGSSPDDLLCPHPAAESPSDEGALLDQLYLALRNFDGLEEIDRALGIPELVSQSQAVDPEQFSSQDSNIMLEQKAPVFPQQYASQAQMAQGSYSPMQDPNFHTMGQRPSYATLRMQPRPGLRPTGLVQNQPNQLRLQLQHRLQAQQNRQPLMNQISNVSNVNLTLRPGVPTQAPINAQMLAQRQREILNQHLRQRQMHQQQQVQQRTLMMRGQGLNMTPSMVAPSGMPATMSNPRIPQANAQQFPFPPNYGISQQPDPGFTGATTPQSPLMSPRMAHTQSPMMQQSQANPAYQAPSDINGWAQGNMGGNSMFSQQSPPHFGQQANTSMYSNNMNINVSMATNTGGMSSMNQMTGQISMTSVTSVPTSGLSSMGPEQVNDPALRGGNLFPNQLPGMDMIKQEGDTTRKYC

By inhibition is commonly meant the change of the read-out against control, counted positive when it falls. Regarding `Cc1ccc(C)c(N2CCN(C(=O)c3ccc4c(c3)c(C)c(C)n4C)CC2)c1`, the inhibition is -28.6% in experiment [1] and 3.19% in experiment [2].
For the compound `CC(C)[C@H](CO)Nc1nc(NCc2ccc(S(N)(=O)=O)cc2)c2ncn(C(C)C)c2n1`, the inhibition in experiment [1] was 14.3%; in experiment [2], 37.8%.
For `CC(C)C(=O)Nc1ccc(C(=O)NCc2cccnc2)cc1`, in that order: -2.6% and 33.3%.
For `CCOC(=O)N1C(=O)[C@@](c2ccc(Cl)cc2)(C(C)C)N1C(=O)OCC`, in that order: -14% and 16.6%.
For `COc1cccc(CNC(=O)C2CCN(S(=O)(=O)c3ccc(F)cc3)CC2)c1`, in that order: 16.3% and -10.1%.
Regarding `Cc1ccc(-c2noc(CCC(=O)NCCN3CCN(Cc4ccccc4)CC3)n2)cc1`, the inhibition in experiment [1] is 12.2%; in experiment [2] it was 41.6%.
For the compound `Cc1ccc(-c2c3c(nc4sc(C(N)=O)c(N)c24)CCC3)cc1`, the figures for the inhibition in experiment [1] and in experiment [2] were 1.89% and 34.5%, respectively.
For `C[C@@H]1C(c2ccc(F)cc2)=NN(c2ccccc2)[C@H]1C(=O)N1CCOC1=O`, in that order: -11.2% and -21.5%.
Regarding `CCOC(=O)[C@H]1[C@H]2COc3ccc(Br)cc3[C@@H]2N2C(=O)CN(Cc3ccco3)C(=O)[C@@]12C`, the inhibition is 0.08% in experiment [1] and -14.4% in experiment [2].
With `O=[N+]([O-])c1cccc2c(N3CCCC3)ccnc12`, the inhibition in experiment [1] was 11.7%; in experiment [2], -23.4%.
For the compound `COC(=O)[C@H]1C[C@@]2(c3ccccc3)c3ccccc3N(S(=O)(=O)c3ccccc3)[C@H]2N1`, the inhibition in experiment [1] was 6.95%; in experiment [2], 18.3%.
For the compound `CN(Cc1ccccc1)C(=O)c1ccc(NC(=O)C2CCN(C(=O)OC(C)(C)C)CC2)cc1`, the inhibition in experiment [1] was 15.8%; in experiment [2] it was 60.4% (active).
For `COc1ccc(C2C(O)C(c3c[nH]c4ccccc34)=NN2C(=O)CCl)cc1` (centres undefined), in that order: 72.7% (active) and 79.9% (active).
On to `Nc1nc(-c2ccccc2)c(N=Nc2cccnc2)s1`, for which the inhibition was 5.71% in experiment [1] and 11.2% in experiment [2].
For `COCc1ccc(C(=O)N2CCC(CCC(=O)Nc3cccc(C)c3)CC2)s1` the same measures were 27.4% and 46.9% (active).
Take `Cc1nc2ccccc2c2c1CC(C(C)(Cl)Br)O2` (centres undefined): the results for the inhibition in experiment [1] and in experiment [2] were 5.15% and 29.1%, respectively.
For `CN1/C(=C\C=C2/SC(=S)NC2=O)C(C)(C)c2ccccc21`, the figures for the inhibition in experiment [1] and in experiment [2] were 8.01% and 15.6%, respectively.
Regarding `Cc1cc(C(=O)COc2cccnc2[N+](=O)[O-])c(C)n1-c1ccccc1F`, the inhibition in experiment [1] was -54.6%; in experiment [2], 62.7% (active).
On to `C=CCN(CC#CCN(C)C(=O)c1cccn1C(=O)OC(C)(C)C)Cc1ccc(OC)cc1OC`, for which the inhibition in experiment [1] is -6.71%; in experiment [2] it was -1.62%.
For `CCN(CC(=O)Nc1cc(Cl)ccc1C)C(=O)C1CCN(c2ncnc3sc(C)c(C)c23)CC1` the same measures were 8.26% and 20.7%.
As for `O=C(Nc1ccc2c(c1)OCCO2)c1ccc(Br)c(S(=O)(=O)N2CCOCC2)c1`, the inhibition was -39.8% in experiment [1] and 45.5% in experiment [2].
As for `COc1cccc(NC(=O)Nc2nnc(N3C(C)CCCC3C)s2)c1` (centres undefined), the inhibition is -51.2% in experiment [1] and -7.93% in experiment [2].
Consider `CCOC(=O)C1(CC2CC2)CCN(Cc2cnc(-c3ccccc3C)nc2)CC1`, for which the figures for the inhibition in experiment [1] and in experiment [2] were 3.57% and 3.04%, respectively.
`NNC(=O)c1[nH]c2ccc(Br)cc2c1-c1ccccc1`: the values for the inhibition in experiment [1] and in experiment [2] were -11.1% and -1.32%, respectively.
On to `CCN(CC)S(=O)(=O)c1ccc(NC(=O)Nc2cccc(C(F)(F)F)c2)cc1`, for which the values for the inhibition in experiment [1] and in experiment [2] were -13.1% and 14%, respectively.
`N#CC1CCCc2c1[nH]c1ccc([N+](=O)[O-])cc21` (centres undefined): the inhibition was -27% in experiment [1] and -16.7% in experiment [2].
For `COc1ccc(-c2cn3cccnc3n2)cc1NC(=O)C(C)Oc1ccccc1` (centres undefined), the inhibition was -18.1% in experiment [1] and -20.2% in experiment [2].
For `COc1ccc(-n2nc3cc(C)c(N)c(Br)c3n2)cc1`, in that order: -67.1% and -140%.
For `Cc1c(CCC(=O)N[C@@H](CC(C)C)C(=O)O)c(=O)oc2cc3oc4c(c3cc12)CCCC4`, in that order: 37.5% (active) and 69.8% (active).
Consider `Cc1cccc(C)c1NC(=O)C[n+]1cc(-c2ccccc2)n2c1CCC2`, for which the inhibition in experiment [1] is -22.3%; in experiment [2] it was -2.7%.
Consider `c1ccc(-c2csc3ncnc(NCc4ccccn4)c23)cc1`, for which the inhibition in experiment [1] is -7.12%; in experiment [2], 4.33%.
`Cc1ccc(NS(=O)(=O)c2cccc(C(=O)NCCCN3CCCC3=O)c2)cc1`: the inhibition is -1.94% in experiment [1] and 0.08% in experiment [2].
For `CC1CCC(C(C)C)C(OCC(O)CN2CCCC(C)C2)C1` (centres undefined) the same measures were -4.71% and -16.1%.
For the compound `COc1ccc(C(NC(=O)C2CCN(CCCOc3ccccc3)CC2)c2cccs2)cc1` (centres undefined), the inhibition in experiment [1] is -8.07%; in experiment [2], 3.49%.
With `Cn1nnnc1Sc1ncnc2scc(-c3ccc(C#N)cc3)c12`, the inhibition in experiment [1] was 12.5%; in experiment [2], 30.8%.
As for `Fc1ccc(-c2nnc(NC3=NCCCCC3)o2)cc1`, the inhibition in experiment [1] is -10.8%; in experiment [2], 31.4%.
Take `COc1ccc(S(=O)(=O)N2CCCC(C(=O)NCc3ccncc3)C2)cc1` (centres undefined): the inhibition in experiment [1] was -0.24%; in experiment [2], 10.6%.
